From PubChem BioAssay AID463173 (ICCB-Longwood Screening Facility, Harvard Medical School, 2010) come the findings set out here.

The campaign covered roughly 52,000 compounds. About 4,300 (8.3%) were called active. Rule as the data show it: active = survival mostly below about 52% (no sharp cut-off); inactive = mostly above about 56%. The list comes from a sample in which actives are over-represented; it also holds similar structures and randomly drawn compounds.

The experiment relates to DeltatarO mutant. The experiment in a line: growth inhibition of S. aureus wild type versus tarO mutant, primary screen, teichoic acid synthesis inhibitors, RN4220, OD600 (AID 463173). Conditions: OD600, 18 h, stronger effect = lower value, screened at 18.75 µg/mL (by protocol).
In the case of `CCCCOc1ccc(C2(C(=O)O)CCCC2)cc1`, the survival is 103% (inactive).

Turning to `Fc1ccc(N2CCN(c3nc4ccccc4c4nc(-c5cccnc5)nn34)CC2)cc1`, the survival is 93% (inactive).

With `CCS(=O)(=O)N1CCCc2cc(C(=O)Nc3cc([N+](=O)[O-])ccc3C)ccc21`, the survival was 42% (active).

Consider `O=C(CSc1oc(-c2ccc(F)cc2)nc1S(=O)(=O)c1ccc(Br)cc1)NC1CCCCC1`, for which the survival was 64% (inactive).

`Cc1nc2c(C(=O)NCc3ccccc3Cl)cnn2c(C)c1Cc1ccccc1`: the survival is 79% (inactive).

Turning to `CN(Cc1ccccc1)c1nc2c(S(=O)(=O)c3ccccc3)nnn2c2ccsc12`, the survival is 70% (inactive).

Take `CCCN(Cc1cc2cc(C)ccc2[nH]c1=O)C(=O)c1cccc(Cl)c1`: the survival was 73% (inactive).

Consider `COc1ccc(Nc2nc(Nc3ccc(OC)cc3OC)nc(N3CCOCC3)n2)c(OC)c1`, for which the survival was 14% (active).

Take `Cc1cc(N2CCN(c3ccc(F)cc3)CC2)n2nc(-c3ccc(Cl)cc3)nc2n1`: the survival was 49% (inactive).

Regarding `Clc1ccccc1Nc1ncnc2c1nc1n2CCCCC1`, the survival was 8% (active).

For the molecule `COc1ccc(OC)c(CNC(=O)CCCn2c(=O)c3cccn3c3cccnc32)c1`, the survival is 97% (inactive).

On to `CCOC(=O)c1cc(OC(=O)c2ccccc2OC)n(-c2ccccc2)n1`, for which the survival is 54% (inactive).

As to `CCc1ccc(-n2c(=O)c3c4c(sc3n(CC(=O)c3ccc(F)cc3)c2=O)CCC4)cc1`, the survival is 81% (inactive).

Consider `Cc1ccc(-c2cc(-c3ccccc3)nc(N3CCCC3)n2)cc1`, for which the survival was 115% (inactive).

In the case of `O=C(Nc1ccccc1)NC1(C(=O)NCc2ccc3c(c2)OCO3)CCCCC1`, the survival is 6% (active).

Consider `CCN(CC)CCCNC(=O)C(=O)Nc1ccc2nc3n(c(=O)c2c1)CCCCC3`, for which the survival was 91% (inactive).

As to `CCn1c(=O)c(=O)n(CC)c2cc(N3CCCCC3)c(NC(=O)c3ccccc3OC)cc21`, the survival is 91% (inactive).

Take `CCOc1ccccc1NC(=O)Nc1ccc2nc(N3CCN(C)CC3)cc(C)c2c1`: the survival was 75% (inactive).

As for `Cc1ccc(CNc2ncnc3c2c(-c2ccccc2)cn3-c2ccccc2)cc1`, the survival is 90% (inactive).

As to `COc1ccc(-c2noc(CNC(=O)c3ccc(OC)cc3OC)n2)cc1`, the survival is 62% (active).

Turning to `O=C(Nc1ccc(Br)cc1)c1cccc(C(=O)Nc2ccc(Br)cc2)c1`, the survival is 72% (inactive).

With `O=C(CSc1nc2c(c(=O)[nH]1)CCC2)Nc1ccccc1F`, the survival was 73% (inactive).

Take `COc1ccc2oc(=O)c(-c3nnc(-c4ccccc4)o3)cc2c1`: the survival was 69% (inactive).

`CNC(=O)C1CCC(Cn2c(=O)c3sccc3n(CC(=O)NCc3ccccc3)c2=O)CC1` (stereo not drawn): the survival was 32% (active).

Consider `O=C(Oc1ccccc1-c1nc(-c2ccccc2)no1)c1ccccc1`, for which the survival was 85% (inactive).

For `CN(Cc1ccccc1)S(=O)(=O)c1ccc(F)c(C(=O)Nc2cccc(Cl)c2Cl)c1`, the survival is 134% (inactive).

Regarding `Fc1ccc(C(NCCc2ccc(Cl)cc2)c2nnc(-c3ccccc3)o2)c(Cl)c1` (stereo not drawn), the survival was -2% (active).

Regarding `O=C1c2[nH]nc(-c3ccccc3O)c2C(c2cccc(O)c2)N1Cc1cccnc1` (stereo not drawn), the survival is 95% (inactive).

In the case of `COc1ccc(C)cc1NC(=O)c1ccc2c(SCC(=O)O)c3c(nc2c1)CCCC3`, the survival is 77% (inactive).

In the case of `Cc1ccccc1-c1nc(CS(=O)(=O)CC(=O)Nc2c(C)cccc2C)c(C)o1`, the survival was 92% (inactive).

In the case of `CCOc1ccc(/C=C/c2nc(C#N)c(N(C)C)o2)cc1`, the survival is 102% (inactive).

As to `Cc1ccc(-c2nc(CS(=O)(=O)CC(=O)N3CCN(c4cccc(C)c4C)CC3)c(C)o2)cc1`, the survival is 116% (inactive).

On to `COc1ccccc1NC(=O)c1c(C)cc(C)nc1SCC(=O)Nc1ccc(C)cc1`, for which the survival was 51% (inactive).

Regarding `Cc1cn(C(=O)c2ccccc2)c(=O)[nH]c1=O`, the survival was 57% (active).

For `CC(C)C(=O)N1C2CCC1CC(O)(c1ccccc1F)C2` (stereo not drawn), the survival is 86% (inactive).

With `Oc1ccc(NCc2ccc(OCc3ccccc3)cc2)cc1`, the survival was 72% (inactive).

For `CCOc1ccc(C(=O)N2CCC(c3ccncc3)CC2)cc1`, the survival was 94% (inactive).

On to `COc1cccc(NC(=O)CN2C=NS(=O)(=O)c3ccccc32)c1`, for which the survival was 122% (inactive).

As for `CCc1ccccc1NC(=O)Cn1nnc(C(=O)NCc2ccco2)c1N`, the survival was 93% (inactive).

`Cc1ccc(C)c(CN2C(=O)c3ccccc3S(=O)(=O)c3ccc(C(=O)Nc4ccccc4C(F)(F)F)cc32)c1`: the survival is 84% (inactive).

As to `CNc1nc2c(c(=O)[nH]c(=O)n2C)n1Cc1cccc2ccccc12`, the survival is 85% (inactive).

For the molecule `COc1cccc(OCCCn2c(-c3ccc(Cl)cc3)nc3ccccc3c2=O)c1`, the survival was 61% (inactive).

With `O=C(CC1N=C2c3ccccc3N=C(SCc3ccc(Cl)cc3)N2C1=O)NCc1cccs1` (stereo not drawn), the survival is 75% (inactive).

On to `CCc1ccc(Cn2c(CNS(=O)(=O)c3ccc([N+](=O)[O-])cc3)nc3cccnc32)cc1`, for which the survival is 8% (active).

As for `Cc1cccc(Cn2c(-c3ccccc3)nc3ccccc32)c1`, the survival is -2% (active).

For the molecule `CCOc1ccc(CCNC(=O)c2cn(-c3ccc(OC)cc3)c(=O)c3ccccc23)cc1OCC`, the survival was 111% (inactive).

For the molecule `CCC(CC)C(=O)Nc1cc(-c2ccccc2F)nn1-c1ccccc1`, the survival was 76% (inactive).

On to `CCOC(=O)c1ccccc1NC(=O)N1CCC(CN2CCCCC2)CC1`, for which the survival was 83% (inactive).

Take `Cc1c(Cl)cccc1NC(=O)CCOc1ccccc1`: the survival is 142% (inactive).

On to `CC(=O)Nc1ccc(NC(=O)CSc2nc3ccccc3nc2N2CCC(C)CC2)cc1`, for which the survival was 75% (inactive).

For `CC(C)c1ncc(C(O)c2cccc3ccccc23)n1C` (stereo not drawn), the survival is 56% (active).

As to `CC(C)N(Cc1nc(-c2ccc(Cl)cc2)no1)C(=O)c1ccc(C(C)(C)C)cc1`, the survival is -1% (active).

With `COc1ccc(Cc2nc3c4cnn(-c5ccccc5F)c4ncn3n2)cc1`, the survival was 81% (inactive).

For `CCN1C(=O)C(O)(c2c(C)[nH]c3ccccc23)c2ccccc21` (stereo not drawn), the survival was 54% (inactive).

Consider `Cc1ccc(NC(=O)CCCn2c(=O)c3cccn3c3ccccc32)c(Cl)c1`, for which the survival was 51% (inactive).

In the case of `CCN1CCN(C(=O)c2ccc3c(c2)N(Cc2ccccc2)C(=O)c2ccccc2S3=O)CC1` (stereo not drawn), the survival was 104% (inactive).

As for `COc1cccc(N2CCN(C(=O)c3ccc4nc(N5CCC(C)CC5)sc4c3)CC2)c1`, the survival is 62% (inactive).

For the molecule `CCOc1cc2c(cc1OCC)C(CC(=O)OC)N(C(=O)Nc1cc(C)cc(C)c1)CC2` (stereo not drawn), the survival was 83% (inactive).

For `Cc1ccc(-c2nnn(CC(=O)N(Cc3ccccc3)C(C(=O)NC3CCCC3)c3ccco3)n2)cc1` (stereo not drawn), the survival was 64% (inactive).

In the case of `O=C(COc1ccc(Cl)cc1Cl)Nc1ccc(C(=O)OC2CCCCC2)cc1`, the survival was 57% (inactive).

Turning to `CC(Oc1ccc(F)cc1)C(=O)Nc1nc(-c2ccc(F)cc2)ns1` (stereo not drawn), the survival is -2% (active).

As for `COc1ccc(C)cc1Nc1c2c(nc3nc(-c4cccs4)nn13)CCCC2`, the survival was 91% (inactive).

As for `COc1ccc(CNC(=O)C2CCCCN2S(=O)(=O)c2ccc(F)cc2)cc1` (stereo not drawn), the survival is 95% (inactive).
